PfHsp90 set2: growth inhibition of PfHsp90-expressing yeast, primary screen, antimalarial PfHsp90 inhibitor project, S. cerevisiae, BacTiter-Glo luminescence, single point, set 2 | AID 504621, 2011 | BacTiter-Glo ATP, 48 h; yeast lacking PDR1 and PDR3 efflux regulators | 310,000 tested, 0.32% active | inhibition, % at 9.4 µM;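 active means every replicate shows inhibition above about 80%, whatever the replicate mean, limit read from the data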
NLRP3 yeast inh: NALP3 inflammasome inhibitors in reconstituted yeast, primary screen, luminescence, uHTS; Yeast reconstituted NLRP3/ASC/caspase-1, beta-gal luminescence, 24 h; inhibition, % at 10 µM; 330,000 tested, 0.39% active;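 active means inhibition of 50% or more; inactive means inhibition below 50%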
tim10-1 inh: growth inhibitors of tim10-1 mutant yeast, primary screen, luminescence, uHTS. S. cerevisiae tim10-1 ts strain growth, BacTiter-Glo, 24 h. inhibition, % at 20 µM. 330,000 tested, 2.2% active;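 active means inhibition of at least 40%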;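 further: mutant grown at 25 °C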
TIM10 inh: growth inhibitors of isogenic TIM10 control yeast, primary screen, counter-screen for tim10-1 yeast inhibitor project, luminescence, uHTS. S. cerevisiae TIM10 strain growth, BacTiter-Glo luminescence, 24 h. inhibition, % at 10 µM. 330,000 tested, 1.4% active;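 active means inhibition of 40% or more at the single tested concentration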;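 further: wild-type TIM10 isogenic control strain grown at permissive 25 °C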
tim23-1 inh: growth inhibitors of tim23-1 mutant yeast, primary screen, luminescence, uHTS. 330,000 tested, 1.3% active. S. cerevisiae tim23-1 growth, BacTiter-Glo luminescence, 24 h. inhibition, % at 20 µM. AID 463212, 2010;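 active means growth inhibition of the mutant yeast at or above 50%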;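 further: temperature-sensitive mutant grown at 25 °C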
tim10-1 conf: growth inhibitors of tim10-1 mutant yeast, confirmation, single concentration, luminescence, S. cerevisiae; inhibition, % at 20 µM; shares compounds with tim10-1 inh; 7,400 tested, 56% active; AID 463213, 2010; S. cerevisiae tim10-1 ts strain growth, BacTiter-Glo, 24 h;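 active means inhibition of yeast growth at or above a set limit in either of two repeat tests at 20 µM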;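 further: tim10-1 mutant grown at permissive 25 °C to find synthetic lethal compounds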
Each line names hits and unclear results; the compound was inactive in the other large screens (follow-up assays come after a bar, where shown). Most compounds without a hit are left out; they make up all but 3.7% or so of the library.

Cc1cc(C)cc(NC(=S)NCc2ccc3[nH]c4c(c3c2)CCCC4)c1	tim10-1 inh 40.7 | tim10-1 conf inactive
COc1ccc(N2CCC(CNC(=O)Nc3ccc(OC)cc3OC)C2)cc1 (stereo not given)	none
COc1cccc(Nc2nc(-c3ccccc3O)nc3ccccc23)c1	none
O=C(N/C(=C\c1ccco1)C(=O)N1CCCC1CO)c1ccccc1 (stereo not given)	none
Nc1ccc(/C=C/C(=O)c2ccco2)cc1	none
COc1cccc(/C=C2\N=C(C3CCCCC3)OC2=O)c1OC	tim10-1 inh 47 (no result: PfHsp90 set2) | tim10-1 conf 33
O=C(COC(=O)/C=C/c1cccc(Cl)c1Cl)Nc1ccc2[nH]c(=O)[nH]c2c1	none
CCCC(=O)Nc1cc(C(=O)O)ccc1S(=O)(=O)c1ccc(Cl)cc1	none
Cc1ccc(NCc2nnc(SCC(=O)c3ccccc3)o2)c(C)c1	tim10-1 inh 42 (no result: PfHsp90 set2) | tim10-1 conf inactive
Cc1noc(C)c1S(=O)(=O)Nc1cccc(CO)c1	none
COc1cc(SC)ccc1C(=O)Nc1cccc(S(=O)(=O)NC2=NCCCCC2)c1	none (no result: PfHsp90 set2)
COc1ccc(S(=O)(=O)N2CCOCC2)cc1NC(=O)CCOc1ccc(C(C)(C)C)cc1	none
Cc1ccccc1NC(=S)N(Cc1ccccn1)Cc1ccccc1Cl	tim10-1 inh 45 | tim10-1 conf 34
C=C1CCC[C@]2(C)C[C@H]3OC(=O)C(CNCCN(CC)CC)[C@H]3CC12 (stereo not given in full)	tim10-1 inh 52 | tim10-1 conf 48
CCCCN1C(=O)C(C(=O)OCC)CC2=C1CCCC2=O (stereo not given)	none (no result: NLRP3 yeast inh, tim10-1 inh, TIM10 inh, tim23-1 inh)
O=[N+]([O-])c1ccccc1-c1cc(-c2cc(Cl)ccc2O)n[nH]1	none (no result: NLRP3 yeast inh, tim10-1 inh, TIM10 inh, tim23-1 inh)
CCOC(OCC)c1cc2ccccc2cn1	none
Cc1ccc(S(=O)(=O)N2CCN(S(=O)(=O)N3CCC(C)CC3)CC2)cc1C	none
CCCCOC(=O)c1ccc(NC(=O)COC(=O)CSc2nc(C)cc(C)n2)cc1	tim10-1 inh 46 | tim10-1 conf inactive
CCCCc1ccccc1NC(=S)NC1CCCC1	tim10-1 inh 42.7 | tim10-1 conf inactive
COc1cc(Br)ccc1NC(=O)c1ccccc1-c1ccccc1C(=O)O	none
COc1ccc(-c2nc(-c3cccs3)c(-c3cccs3)[nH]2)cc1OC	tim10-1 inh 49.9 | tim10-1 conf 35.9
COc1ccccc1NC(=O)c1ccc(COc2ccccc2OC)o1	tim10-1 inh 40.5 | tim10-1 conf inactive
CSC1=NC(C)(C)C=C(/C=C/c2c(Cl)cccc2Cl)N1	tim10-1 inh 44 | tim10-1 conf inactive
FC(F)(F)c1nc2ccccc2c2nc3ccccc3n12	tim10-1 inh 41 | tim10-1 conf inactive
Cc1nnc(NC(=O)c2cccc(F)c2)s1	none
CCn1c(CN2CCN(c3ccc(Cl)cc3)CC2)nc2ccccc21	tim10-1 inh 52 | tim10-1 conf 34
O=C(Nc1ccc2c(c1)Cc1ccccc1-2)c1cc2ccccc2o1	none
Cc1cccc(C)c1OCc1cc(C(=O)NCC2CC2)no1	none
CCCN1Cc2cccc(C(=O)N3CCN(c4ccc(F)cc4)CC3)c2C1=O	none
CC1CCCCN1C(=O)/C(=C\c1ccccc1)c1ccccc1 (stereo not given)	tim10-1 inh 41.9 | tim10-1 conf 31.2
S=c1[nH]c(-c2ccc(Cl)cc2)cs1	tim10-1 inh 48 | tim10-1 conf inactive
Cc1ccccc1CN1C(=O)/C(=C\c2ccc(C(=O)NCCN3CCOCC3)cc2)Sc2ccccc21	tim10-1 inh 45 | tim10-1 conf inactive
Cc1cc(NS(=O)(=O)c2ccccc2)c([N+](=O)[O-])cc1C	tim10-1 inh 41.3 | tim10-1 conf inactive
CN(C)C(=S)N=c1ssc(=S)n1Cc1cccnc1	none (no result: NLRP3 yeast inh, tim10-1 inh, TIM10 inh, tim23-1 inh)
COc1ccc(NC(=O)CSc2nc(C)cc(C)n2)cc1	none
Cc1nc(SCC(=O)N2CCCCCC2)[nH]c(=O)c1C	none
Oc1ccccc1CNc1cnc2ccccc2c1	none
O=C(Nc1ccc(S(=O)(=O)N2CCCCC2)cc1)c1ccc(F)cc1	tim10-1 inh 49.5 | tim10-1 conf 47.5
O=C1c2ccsc2SCCN1Cc1c(Cl)cccc1Cl	none (no result: PfHsp90 set2)
O=[N+]([O-])c1cccc(-c2nc(-c3cccs3)c(-c3cccs3)[nH]2)c1	none
CC(C)(C)C1CCc2nc(NC(=O)Cc3cn4ccsc4n3)sc2C1 (stereo not given)	tim10-1 inh 57.3 | tim10-1 conf 33.6
CCCC(=O)NC(c1ccccc1OC)c1ccc2cccnc2c1O (stereo not given)	none
Cc1ccc(SCC(=O)NNC(=O)CCS(=O)(=O)c2ccccc2)cc1	none (no result: PfHsp90 set2)
Cc1sc(NC(=O)c2ccco2)c(C(c2cccnc2)N2CCN(C)CC2)c1C (stereo not given)	none
Cc1sc(NC(=O)c2ccco2)c(C(Nc2ccccn2)c2ccccc2)c1C (stereo not given)	none | tim10-1 conf inactive
O=C(CSc1nnc(-c2ccc(F)cc2)o1)Nc1ccccc1N1CCOCC1	tim10-1 inh 40 | tim10-1 conf inactive
S=c1nc(-c2ccccc2)[nH]c2ccc(Br)cc12	tim10-1 inh 43 | tim10-1 conf inactive
Cc1cc(C)nc(OC(=O)c2c(Cl)cc(Cl)cc2Cl)n1	tim10-1 inh 44 | tim10-1 conf 33
COc1cc(Br)ccc1C1CC(=O)C(C)C(c2ccc(Br)cc2OC)N1 (stereo not given)	tim10-1 inh 53 | tim10-1 conf inactive
CCCCCCCC(=O)N/N=C/c1ccc(Br)cc1	tim10-1 inh 54.2 | tim10-1 conf inactive
COC(=O)c1ccc(N2C(=O)CC(N(C)CCc3ccc(OC)c(OC)c3)C2=O)cc1 (stereo not given)	tim10-1 inh 41.1 | tim10-1 conf 44.4
O=C(O)c1cc(-c2ccccc2Cl)n(-c2cccc(Cl)c2)n1	none
COc1ccc(OC)c(N(CC(=O)Nc2cccc3ccccc23)S(C)(=O)=O)c1	none
CN(NC(=O)/C=C/C(=O)O)c1ncc(C(F)(F)F)cc1Cl	none
O=C(NCc1ccccc1)C(Cc1ccccc1)N1C(=O)C2C3CCC(C3)C2C1=O (stereo not given)	tim10-1 inh 40 (no result: PfHsp90 set2) | tim10-1 conf inactive
Cc1ccc(-c2nc(NCc3cccnc3)c3ccccc3n2)cc1	tim10-1 inh 46 | tim10-1 conf inactive
COc1cccc(NC(=O)Cn2cnc3c(oc4nc5c(cc43)CCCC5)c2=O)c1	none
COc1ccc(C(NC(C)=O)c2cc(Cl)c3cccnc3c2O)cc1OC (stereo not given)	tim10-1 inh 40 | tim10-1 conf inactive

Screens from PubChem BioAssay.
